In all, about 140,000 sequences were measured (“enrichment ratio after two sorts for PhoP signalling”: median about 0, highest 2% from about 11 on). Shown is part of a subset that was picked to be rich in the highest values.

The labels stand for the following.
B1: PhoQ; a variant is named by its letters at X, in order, P23837 (parent)
chain: MKKLLRLFFPLSLRVRFLLATAAVVLVLSLAYGMVALIGYSVSFDKTTFRLLRGESNLFYTLAKWENNKLHVELPENIDKQSPTMTLIYDENGQLLWAQRDVPWLMKMIQPDWLKSNGFHEIEADVNDTSLLLSGDHSIQQQLQEVREDDDDAEMTHSVAVNVYPATSRMPKLTIVVVDTIPVELKSSYMVWSWFIYVLSANLLLVIPLLWVAAWWSLRPIEALAKEVRELEEHNRELLNPATTRELTSLVRNLNRLLKSERERYDKYRTTLTDLTHSLKTPLXXLQXXLRSLRSEKMSVSDAEPVMLEQISRISQQIGYYLHRASMRGGTLLSRELHPVAPLLDNLTSALNKVYQRKGVNISLDISPEISFVGEQNDFVEVMGNVLDNACKYCLEFVEISARQTDEHLYIVVEDDGPGIPLSKREVIFDRGQRVDTLRPGQGVGLAVAREITEQYEGKIVAGESMLGGARMEVIFGRQHSAPKDE

This experiment covers variants of B1. Put plainly: enrichment ratio after two sorts for PhoP signalling (ratio (wild type AVST 3.29)); higher = more functional. Conditions: with PhoP (E. coli).
Consider NIWM, for which the enrichment ratio is ≤ 0.25.

Regarding NICI, the enrichment ratio is ≤ 0.25.

On to AICR, for which the enrichment ratio amounted to 11.2.

Take WICV: the enrichment ratio is ≤ 0.25.

On to WICR, for which the enrichment ratio is ≤ 0.25.

Take AICV: the enrichment ratio worked out at 15.3.

As for AHMR, the enrichment ratio is ≤ 0.25.

For IVKK, the enrichment ratio was ≤ 0.25.

Take LSQL: the enrichment ratio is ≤ 0.25.

For TSAF, the enrichment ratio is 7.11.

As to PIGM, the enrichment ratio was ≤ 0.25.

In the case of AHYP, the enrichment ratio is ≤ 0.25.

In the case of AIWM, the enrichment ratio was ≤ 0.25.

For the variant AIGM, the enrichment ratio was determined as 8.76.

For the variant AICS, the enrichment ratio came to 18.9.

As to NICS, the enrichment ratio was ≤ 0.25.

For the variant AICA, the enrichment ratio is 3.23.

On to AIYP, for which the enrichment ratio was found to be 12.7.

With AILH, the enrichment ratio worked out at 3.54.

Take WICS: the enrichment ratio is ≤ 0.25.

As to AICK, the enrichment ratio was 24.4.

On to ADYP, for which the enrichment ratio was ≤ 0.25.

As to AICI, the enrichment ratio was determined as 16.9.

With MWPS, the enrichment ratio was ≤ 0.25.

VCLF: the enrichment ratio amounted to 0.991.

As to LARM, the enrichment ratio was ≤ 0.25.

For VEST, the enrichment ratio worked out at 4.04.

In the case of APVK, the enrichment ratio is ≤ 0.25.

Turning to HAAR, the enrichment ratio is ≤ 0.25.

For AHCE, the enrichment ratio was ≤ 0.25.

For AICE, the enrichment ratio was 14.2.

On to AIIE, for which the enrichment ratio is ≤ 0.25.

With HKRT, the enrichment ratio is ≤ 0.25.

For the variant NRGY, the enrichment ratio was ≤ 0.25.

For DMWC, the enrichment ratio was ≤ 0.25.

With SNAV, the enrichment ratio was found to be 12.6.

TNAE: the enrichment ratio was ≤ 0.25.

For the variant AKAV, the enrichment ratio turned out to be 0.73.

For the variant TNAS, the enrichment ratio was found to be 13.9.

For MNAS, the enrichment ratio was 6.24.

Consider SNAE, for which the enrichment ratio turned out to be 7.95.

With TNAV, the enrichment ratio was determined as 27.6.

With SQAV, the enrichment ratio is 6.43.

With ANAE, the enrichment ratio is ≤ 0.25.

Take MNAV: the enrichment ratio turned out to be 2.67.

For the variant ANAV, the enrichment ratio was 14.3.

As for TNAT, the enrichment ratio was found to be 11.

Consider VMEP, for which the enrichment ratio was ≤ 0.25.

Take SHGD: the enrichment ratio was ≤ 0.25.

Regarding NFGC, the enrichment ratio is ≤ 0.25.

Take DFHC: the enrichment ratio was ≤ 0.25.

QAAF: the enrichment ratio was ≤ 0.25.

As for RPYT, the enrichment ratio was ≤ 0.25.

For ANLT, the enrichment ratio worked out at 4.56.

Turning to MNAA, the enrichment ratio stood at 8.61.

In the case of ANNT, the enrichment ratio is ≤ 0.25.

For the variant TNAD, the enrichment ratio is ≤ 0.25.

With ANAT, the enrichment ratio was 17.7.

Regarding TNAA, the enrichment ratio is 13.7.

As to HRYS, the enrichment ratio is ≤ 0.25.

With LMNM, the enrichment ratio was ≤ 0.25.

As for NMWP, the enrichment ratio was ≤ 0.25.

Turning to SACE, the enrichment ratio turned out to be 11.7.

On to SAMD, for which the enrichment ratio was ≤ 0.25.

For the variant SACK, the enrichment ratio turned out to be 0.562.

Consider SACI, for which the enrichment ratio amounted to 13.7.

Turning to SAPE, the enrichment ratio was ≤ 0.25.

For SAAM, the enrichment ratio came out at 7.53.

On to SAQP, for which the enrichment ratio is ≤ 0.25.

For the variant SACQ, the enrichment ratio is 13.5.

For the variant KACQ, the enrichment ratio was ≤ 0.25.

For the variant WVWC, the enrichment ratio was ≤ 0.25.

Take YMTW: the enrichment ratio is ≤ 0.25.

Regarding YYYE, the enrichment ratio was ≤ 0.25.

For the variant RLRN, the enrichment ratio was ≤ 0.25.

Consider SGRV, for which the enrichment ratio was ≤ 0.25.

As to TAPA, the enrichment ratio was ≤ 0.25.

SHQI: the enrichment ratio was ≤ 0.25.

In the case of KQQI, the enrichment ratio is ≤ 0.25.

Consider THQI, for which the enrichment ratio was 24.1.

For TKQI, the enrichment ratio came out at 17.5.

On to PTQI, for which the enrichment ratio is ≤ 0.25.

On to TQQI, for which the enrichment ratio is 11.5.

Regarding LAQI, the enrichment ratio is ≤ 0.25.

For TQRI, the enrichment ratio was ≤ 0.25.

In the case of TAQI, the enrichment ratio worked out at 23.7.

Turning to LQQI, the enrichment ratio is ≤ 0.25.

For the variant NHQI, the enrichment ratio was ≤ 0.25.

IYTC: the enrichment ratio was ≤ 0.25.

Take SRID: the enrichment ratio is ≤ 0.25.

For the variant LRCL, the enrichment ratio was ≤ 0.25.

In the case of VTSC, the enrichment ratio was ≤ 0.25.

For QCKT, the enrichment ratio was ≤ 0.25.

Regarding MFMN, the enrichment ratio is ≤ 0.25.

With YQKV, the enrichment ratio was ≤ 0.25.

With GKEW, the enrichment ratio was ≤ 0.25.

For the variant KSQI, the enrichment ratio was ≤ 0.25.

For TLQI, the enrichment ratio amounted to 14.7.

Take KAQI: the enrichment ratio was ≤ 0.25.

With VMGP, the enrichment ratio was ≤ 0.25.

On to DKIR, for which the enrichment ratio was ≤ 0.25.

Consider PQLM, for which the enrichment ratio is ≤ 0.25.

Take KNVL: the enrichment ratio was ≤ 0.25.

For the variant EARA, the enrichment ratio was ≤ 0.25.

As for FQWE, the enrichment ratio worked out at 1.71.

As to AAMY, the enrichment ratio was ≤ 0.25.

On to AIME, for which the enrichment ratio came to 1.65.

THME: the enrichment ratio came out at 49.

In the case of AAPE, the enrichment ratio was ≤ 0.25.

Regarding ATME, the enrichment ratio turned out to be 7.5.

In the case of TDVE, the enrichment ratio is ≤ 0.25.

Consider AHME, for which the enrichment ratio turned out to be 12.2.

Take AAME: the enrichment ratio came to 30.8.

For NHME, the enrichment ratio was ≤ 0.25.

With SHME, the enrichment ratio is ≤ 0.25.

LTME: the enrichment ratio was ≤ 0.25.

Turning to TDME, the enrichment ratio came to 11.5.

On to YSHD, for which the enrichment ratio was ≤ 0.25.

For PTCC, the enrichment ratio was ≤ 0.25.

With MPHN, the enrichment ratio was ≤ 0.25.

With RHYV, the enrichment ratio was ≤ 0.25.

Consider TAVD, for which the enrichment ratio is ≤ 0.25.

Regarding SIIF, the enrichment ratio is 0.435.

As to GTVM, the enrichment ratio is 36.9.

Turning to MTIM, the enrichment ratio was found to be 25.3.

As for FEVM, the enrichment ratio amounted to 11.6.

Regarding YTVM, the enrichment ratio is ≤ 0.25.

For the variant MTRM, the enrichment ratio was ≤ 0.25.

As to MTTM, the enrichment ratio came out at 18.5.

Regarding FCVM, the enrichment ratio is ≤ 0.25.

Regarding FEVA, the enrichment ratio is ≤ 0.25.

As for MKTM, the enrichment ratio was ≤ 0.25.

For the variant LTVM, the enrichment ratio was ≤ 0.25.

MTIV: the enrichment ratio is ≤ 0.25.

Regarding MTTD, the enrichment ratio was ≤ 0.25.

FLDD: the enrichment ratio was ≤ 0.25.

For the variant FDRW, the enrichment ratio is ≤ 0.25.

With VFHM, the enrichment ratio is ≤ 0.25.

With MSQP, the enrichment ratio is ≤ 0.25.

In the case of KNYG, the enrichment ratio was ≤ 0.25.

In the case of SAVM, the enrichment ratio came out at 4.22.

Regarding SQVM, the enrichment ratio is 19.6.

As to HEGM, the enrichment ratio was ≤ 0.25.

Turning to SEVM, the enrichment ratio worked out at 18.7.

As to SLVM, the enrichment ratio was 2.29.

Regarding GLAL, the enrichment ratio is 12.9.

As for SCVM, the enrichment ratio was determined as 8.76.

For the variant HEVA, the enrichment ratio was ≤ 0.25.

Regarding PLAL, the enrichment ratio is ≤ 0.25.

Turning to GYAL, the enrichment ratio is ≤ 0.25.

HEVM: the enrichment ratio came out at 24.4.

IQVM: the enrichment ratio is ≤ 0.25.

As for LWIF, the enrichment ratio was ≤ 0.25.

For the origin of these results see a collection of fitness landscapes (doi:10.1126/science.1257360).
